# Reference: PMC7862700, “An all-to-all approach to the identification of sequence-specific readers for epigenetic DNA modifications on cytosine”
# What was measured:
# Experiment in all cases: DAPPL (digital affinity profiling via proximity ligation, sequencing); 10 mM Tris-HCl pH 7.5, 50 mM NaCl, 1 mM DTT, 4% glycerol, room temperature, 30 min; GST-TFs on glutathione beads, 16-mer random dsDNA library, 0.1% formaldehyde crosslink after washing; high values mean tight binding
# Conditions in all cases: protein: recombinant; tags: N-terminal GST; dsDNA, one strand shown
# FEV = molecular target: T1, FEV (Homo sapiens, UniProt Q99581 1-238)
# T1 sequence: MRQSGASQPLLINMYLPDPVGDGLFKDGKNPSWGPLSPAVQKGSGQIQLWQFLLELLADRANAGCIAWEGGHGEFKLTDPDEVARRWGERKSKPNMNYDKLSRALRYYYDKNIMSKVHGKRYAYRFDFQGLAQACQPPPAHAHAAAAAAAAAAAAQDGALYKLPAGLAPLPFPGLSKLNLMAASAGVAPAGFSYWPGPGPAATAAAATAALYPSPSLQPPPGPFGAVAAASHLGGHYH
# How it was run: (§1)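 A tag-only sample was pooled with DNA-barcoded human transcription factors that had been expressed in yeast as GST fusions and captured on glutathione beads. The pools were incubated for 30 min at room temperature with 200 nmole of a random double-stranded 16-mer DNA library in Tris/NaCl/DTT/glycerol buffer, then washed, crosslinked with 0.1% formaldehyde, proximity-ligated (BsaI/T4 ligase, 1 h, 37 °C), PCR-amplified and sequenced on an Illumina NextSeq500. Binding signal is each hexamer's read frequency for a factor divided by its frequency for the tag-only sample.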
# ETV5 = ETV5 (Homo sapiens, UniProt P41161 1-510)
# How it was run: as §1
# SPIC = molecular target: T2, SPIC (Homo sapiens, UniProt Q8N5J4 1-248)
# T2 sequence: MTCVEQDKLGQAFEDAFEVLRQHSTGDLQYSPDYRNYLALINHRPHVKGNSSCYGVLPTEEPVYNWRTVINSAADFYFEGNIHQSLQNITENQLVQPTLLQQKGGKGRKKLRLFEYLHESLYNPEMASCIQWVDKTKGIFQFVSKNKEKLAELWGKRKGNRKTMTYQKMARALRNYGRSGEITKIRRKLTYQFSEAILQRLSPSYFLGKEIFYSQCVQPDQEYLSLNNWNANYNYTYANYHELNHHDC
# How it was run: as §1
# ELF4 = ELF4 (Homo sapiens, UniProt Q99607 1-663)
# How it was run: as §1
# ELK4 = molecular target: T3, ELK4 (Homo sapiens, UniProt P28324-2 1-405)
# T3 sequence: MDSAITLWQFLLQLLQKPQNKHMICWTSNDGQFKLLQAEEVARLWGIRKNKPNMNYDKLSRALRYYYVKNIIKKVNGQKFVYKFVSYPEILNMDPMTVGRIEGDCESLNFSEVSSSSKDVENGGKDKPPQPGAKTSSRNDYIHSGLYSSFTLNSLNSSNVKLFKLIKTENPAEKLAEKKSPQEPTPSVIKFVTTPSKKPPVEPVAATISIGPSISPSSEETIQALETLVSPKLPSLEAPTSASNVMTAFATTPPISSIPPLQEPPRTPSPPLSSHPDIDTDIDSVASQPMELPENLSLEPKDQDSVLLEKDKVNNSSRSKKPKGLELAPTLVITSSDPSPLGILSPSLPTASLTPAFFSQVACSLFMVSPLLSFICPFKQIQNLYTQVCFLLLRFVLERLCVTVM
# How it was run: as §1
# ETV2 = molecular target: T4, ETV2 (Homo sapiens, UniProt O00321 1-342)
# T4 sequence: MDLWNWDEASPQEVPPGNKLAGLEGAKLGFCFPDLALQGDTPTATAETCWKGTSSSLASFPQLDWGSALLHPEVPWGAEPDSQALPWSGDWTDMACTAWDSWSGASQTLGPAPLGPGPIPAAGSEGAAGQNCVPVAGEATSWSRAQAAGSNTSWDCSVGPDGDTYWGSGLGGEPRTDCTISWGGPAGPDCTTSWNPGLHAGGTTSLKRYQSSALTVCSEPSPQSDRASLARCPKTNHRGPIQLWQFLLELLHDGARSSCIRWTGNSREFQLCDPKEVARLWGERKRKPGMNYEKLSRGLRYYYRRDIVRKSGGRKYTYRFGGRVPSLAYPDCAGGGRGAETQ
# How it was run: as §1
# ELF3 = molecular target: T5, ELF3 (Homo sapiens, UniProt P78545 1-371)
# T5 sequence: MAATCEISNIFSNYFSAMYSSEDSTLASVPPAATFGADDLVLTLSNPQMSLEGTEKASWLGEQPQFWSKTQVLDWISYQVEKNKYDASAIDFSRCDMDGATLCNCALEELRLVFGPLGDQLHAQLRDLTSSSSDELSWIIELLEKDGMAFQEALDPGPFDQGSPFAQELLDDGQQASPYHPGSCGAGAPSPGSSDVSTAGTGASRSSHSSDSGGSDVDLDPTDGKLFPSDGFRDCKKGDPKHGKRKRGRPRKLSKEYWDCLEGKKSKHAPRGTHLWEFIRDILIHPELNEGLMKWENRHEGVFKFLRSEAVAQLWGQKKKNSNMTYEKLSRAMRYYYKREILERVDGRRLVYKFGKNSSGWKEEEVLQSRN
# How it was run: as §1
# ETV1 = ETV1 (Homo sapiens, UniProt P50549 1-477)
# How it was run: as §1
# ERF = molecular target: T6, ERF (Homo sapiens, UniProt P50548 1-548)
# T6 sequence: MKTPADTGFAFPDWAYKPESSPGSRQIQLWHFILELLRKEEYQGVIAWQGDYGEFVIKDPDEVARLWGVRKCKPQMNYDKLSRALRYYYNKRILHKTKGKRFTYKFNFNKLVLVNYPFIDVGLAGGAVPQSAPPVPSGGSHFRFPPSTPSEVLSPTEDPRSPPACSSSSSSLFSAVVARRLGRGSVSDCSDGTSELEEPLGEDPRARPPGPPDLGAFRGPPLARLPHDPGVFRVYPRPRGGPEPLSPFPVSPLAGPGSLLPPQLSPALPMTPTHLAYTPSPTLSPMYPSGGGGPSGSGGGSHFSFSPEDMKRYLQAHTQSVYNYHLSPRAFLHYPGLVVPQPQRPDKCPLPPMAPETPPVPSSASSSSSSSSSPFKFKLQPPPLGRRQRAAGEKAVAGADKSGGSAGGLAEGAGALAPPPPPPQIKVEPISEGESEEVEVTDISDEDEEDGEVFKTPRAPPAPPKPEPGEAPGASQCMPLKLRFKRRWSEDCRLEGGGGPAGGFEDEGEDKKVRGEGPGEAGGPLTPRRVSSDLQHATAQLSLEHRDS
# How it was run: as §1
# ETV3L = molecular target: T7, ETV3L (Homo sapiens, UniProt Q6ZN32 1-361)
# T7 sequence: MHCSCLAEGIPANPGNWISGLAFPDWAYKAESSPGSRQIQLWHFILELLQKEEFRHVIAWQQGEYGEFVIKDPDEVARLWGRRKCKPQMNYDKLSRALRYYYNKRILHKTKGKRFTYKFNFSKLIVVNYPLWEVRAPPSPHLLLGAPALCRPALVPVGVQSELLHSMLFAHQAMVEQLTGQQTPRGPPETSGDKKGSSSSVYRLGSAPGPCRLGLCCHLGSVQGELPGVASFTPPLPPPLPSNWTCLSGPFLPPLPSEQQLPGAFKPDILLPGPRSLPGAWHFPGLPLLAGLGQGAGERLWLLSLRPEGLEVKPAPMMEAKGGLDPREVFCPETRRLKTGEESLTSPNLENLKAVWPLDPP
# How it was run: as §1
# ETS2 = molecular target: T8, ETS2 (Homo sapiens, UniProt P15036 1-469)
# T8 sequence: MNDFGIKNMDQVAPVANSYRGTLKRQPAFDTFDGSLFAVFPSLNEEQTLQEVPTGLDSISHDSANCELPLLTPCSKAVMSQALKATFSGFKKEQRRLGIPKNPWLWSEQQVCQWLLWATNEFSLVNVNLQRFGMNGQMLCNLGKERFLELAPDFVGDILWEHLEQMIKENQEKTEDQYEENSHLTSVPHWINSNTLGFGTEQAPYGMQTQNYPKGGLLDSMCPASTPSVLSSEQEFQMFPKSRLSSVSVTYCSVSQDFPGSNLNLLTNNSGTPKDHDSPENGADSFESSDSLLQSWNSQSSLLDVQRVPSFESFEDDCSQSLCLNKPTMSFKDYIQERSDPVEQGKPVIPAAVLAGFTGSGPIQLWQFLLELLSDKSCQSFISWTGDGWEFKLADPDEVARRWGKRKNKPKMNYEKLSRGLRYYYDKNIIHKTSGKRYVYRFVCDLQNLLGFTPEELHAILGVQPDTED
# How it was run: as §1
# SPDEF = molecular target: T9, SPDEF (Homo sapiens, UniProt O95238 1-335)
# T9 sequence: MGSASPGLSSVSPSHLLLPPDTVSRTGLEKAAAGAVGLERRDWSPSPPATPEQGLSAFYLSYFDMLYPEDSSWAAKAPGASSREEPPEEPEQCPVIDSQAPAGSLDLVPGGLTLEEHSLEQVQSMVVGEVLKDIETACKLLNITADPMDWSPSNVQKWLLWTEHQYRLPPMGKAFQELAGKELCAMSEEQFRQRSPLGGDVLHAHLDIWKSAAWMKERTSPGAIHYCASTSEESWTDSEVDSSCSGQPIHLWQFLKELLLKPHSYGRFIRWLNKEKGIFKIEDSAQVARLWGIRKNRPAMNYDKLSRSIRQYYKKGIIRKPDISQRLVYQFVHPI
# How it was run: as §1
# ETV7 = molecular target: T10, ETV7 (Homo sapiens, UniProt Q9Y603 1-341)
# T10 sequence: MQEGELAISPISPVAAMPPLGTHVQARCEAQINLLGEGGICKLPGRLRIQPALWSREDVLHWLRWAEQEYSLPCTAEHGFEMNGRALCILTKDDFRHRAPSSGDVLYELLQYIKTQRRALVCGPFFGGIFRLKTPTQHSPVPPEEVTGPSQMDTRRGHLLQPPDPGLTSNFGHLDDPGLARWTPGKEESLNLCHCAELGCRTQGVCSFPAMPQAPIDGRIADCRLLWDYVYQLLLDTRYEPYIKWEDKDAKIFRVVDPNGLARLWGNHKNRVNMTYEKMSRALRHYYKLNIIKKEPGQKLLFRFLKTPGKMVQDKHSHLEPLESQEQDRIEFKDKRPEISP
# How it was run: as §1
# ELF5 = molecular target: T11, ELF5 (Homo sapiens, UniProt Q9UKW6-2 1-255)
# T11 sequence: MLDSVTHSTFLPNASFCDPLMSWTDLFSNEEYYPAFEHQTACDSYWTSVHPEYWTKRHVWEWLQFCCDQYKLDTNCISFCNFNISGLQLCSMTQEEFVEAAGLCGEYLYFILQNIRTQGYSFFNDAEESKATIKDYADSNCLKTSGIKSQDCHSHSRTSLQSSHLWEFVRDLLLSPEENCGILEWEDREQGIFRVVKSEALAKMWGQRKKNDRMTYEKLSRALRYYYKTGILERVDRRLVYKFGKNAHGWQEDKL
# How it was run: as §1
# ETV3 = molecular target: T12, ETV3 (Homo sapiens, UniProt P41162-2 1-143)
# T12 sequence: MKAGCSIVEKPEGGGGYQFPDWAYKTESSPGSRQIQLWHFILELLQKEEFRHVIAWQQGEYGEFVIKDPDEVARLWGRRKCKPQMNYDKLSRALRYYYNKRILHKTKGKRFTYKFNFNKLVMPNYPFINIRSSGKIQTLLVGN
# How it was run: as §1
# ETV6 = ETV6 (Homo sapiens, UniProt P41212 1-452)
# How it was run: as §1
# Chain of ETV1 (P50549 whole entry): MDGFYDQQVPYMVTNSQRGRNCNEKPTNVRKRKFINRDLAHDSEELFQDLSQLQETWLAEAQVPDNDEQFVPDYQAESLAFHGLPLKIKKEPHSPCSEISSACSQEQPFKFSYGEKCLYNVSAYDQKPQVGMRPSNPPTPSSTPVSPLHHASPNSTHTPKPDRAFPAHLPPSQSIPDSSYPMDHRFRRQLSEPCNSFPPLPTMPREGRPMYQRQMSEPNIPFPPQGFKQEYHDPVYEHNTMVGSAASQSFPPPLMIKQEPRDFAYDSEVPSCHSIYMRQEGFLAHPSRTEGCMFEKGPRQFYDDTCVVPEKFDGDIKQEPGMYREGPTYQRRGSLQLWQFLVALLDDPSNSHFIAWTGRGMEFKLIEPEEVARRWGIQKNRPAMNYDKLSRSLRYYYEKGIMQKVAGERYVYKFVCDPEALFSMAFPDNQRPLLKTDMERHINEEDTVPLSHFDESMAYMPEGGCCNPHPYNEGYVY
# Chain of ETV6 (P41212 whole entry): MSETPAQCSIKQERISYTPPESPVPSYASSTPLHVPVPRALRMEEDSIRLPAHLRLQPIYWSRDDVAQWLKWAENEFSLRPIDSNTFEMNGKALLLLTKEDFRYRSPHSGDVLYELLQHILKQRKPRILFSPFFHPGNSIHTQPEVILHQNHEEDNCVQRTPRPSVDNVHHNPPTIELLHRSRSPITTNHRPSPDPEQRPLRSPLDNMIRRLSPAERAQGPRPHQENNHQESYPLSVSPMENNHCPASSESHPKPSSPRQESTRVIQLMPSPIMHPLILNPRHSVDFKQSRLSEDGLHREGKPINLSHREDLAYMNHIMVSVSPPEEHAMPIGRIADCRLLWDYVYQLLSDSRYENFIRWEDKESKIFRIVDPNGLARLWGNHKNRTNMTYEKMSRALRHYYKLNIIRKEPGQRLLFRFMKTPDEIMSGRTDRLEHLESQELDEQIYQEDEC
# Chain of ETV5 (P41161 whole entry): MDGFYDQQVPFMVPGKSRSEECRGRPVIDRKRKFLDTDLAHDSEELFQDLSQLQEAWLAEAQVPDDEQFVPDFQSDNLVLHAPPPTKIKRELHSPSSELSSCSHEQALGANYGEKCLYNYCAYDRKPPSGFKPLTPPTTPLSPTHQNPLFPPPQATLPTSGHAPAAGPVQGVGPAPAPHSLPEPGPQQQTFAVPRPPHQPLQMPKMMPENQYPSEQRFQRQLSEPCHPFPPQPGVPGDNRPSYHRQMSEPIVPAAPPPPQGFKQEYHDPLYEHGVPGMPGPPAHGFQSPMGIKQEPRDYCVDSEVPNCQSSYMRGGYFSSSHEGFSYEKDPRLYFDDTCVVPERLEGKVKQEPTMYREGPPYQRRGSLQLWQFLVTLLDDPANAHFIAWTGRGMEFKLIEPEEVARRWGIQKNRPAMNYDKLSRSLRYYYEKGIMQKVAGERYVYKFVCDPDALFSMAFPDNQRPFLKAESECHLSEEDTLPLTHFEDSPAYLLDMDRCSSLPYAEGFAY
# Chain of ELF4 (Q99607 whole entry): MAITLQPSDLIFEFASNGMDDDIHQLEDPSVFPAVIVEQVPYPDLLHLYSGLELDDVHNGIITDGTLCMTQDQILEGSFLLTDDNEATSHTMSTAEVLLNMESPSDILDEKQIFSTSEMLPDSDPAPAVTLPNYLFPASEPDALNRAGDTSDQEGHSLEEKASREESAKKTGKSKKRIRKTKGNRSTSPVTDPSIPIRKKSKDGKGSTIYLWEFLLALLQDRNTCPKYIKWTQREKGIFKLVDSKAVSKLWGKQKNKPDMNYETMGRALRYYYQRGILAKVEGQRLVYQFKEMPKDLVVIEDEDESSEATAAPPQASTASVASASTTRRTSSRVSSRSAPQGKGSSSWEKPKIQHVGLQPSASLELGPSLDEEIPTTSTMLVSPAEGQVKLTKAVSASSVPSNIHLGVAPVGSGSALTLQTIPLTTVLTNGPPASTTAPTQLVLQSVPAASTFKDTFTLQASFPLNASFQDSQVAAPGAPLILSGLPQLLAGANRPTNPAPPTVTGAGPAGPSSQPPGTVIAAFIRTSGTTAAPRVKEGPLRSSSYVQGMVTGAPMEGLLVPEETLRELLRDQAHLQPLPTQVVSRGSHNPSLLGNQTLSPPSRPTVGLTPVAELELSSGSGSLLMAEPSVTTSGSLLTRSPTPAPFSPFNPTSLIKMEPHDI
Sequence,binding signal (FEV),binding signal (ETV5),binding signal (SPIC),binding signal (ELF4),binding signal (ELK4),binding signal (ETV2),binding signal (ELF3),binding signal (ETV1),binding signal (ERF),binding signal (ETV3L),binding signal (ETS2),binding signal (SPDEF),binding signal (ETV7),binding signal (ELF5),binding signal (ETV3),binding signal (ETV6)
CGGAAA,"3.21 fold enrichment (6-mer frequency, TF over GST control)","2.32 fold enrichment (6-mer frequency, TF over GST control)","1.94 fold enrichment (6-mer frequency, TF over GST control)","1.84 fold enrichment (6-mer frequency, TF over GST control)","1.55 fold enrichment (6-mer frequency, TF over GST control)","2 fold enrichment (6-mer frequency, TF over GST control)","2.13 fold enrichment (6-mer frequency, TF over GST control)","2.17 fold enrichment (6-mer frequency, TF over GST control)","1.77 fold enrichment (6-mer frequency, TF over GST control)","2.05 fold enrichment (6-mer frequency, TF over GST control)","2.07 fold enrichment (6-mer frequency, TF over GST control)","2.03 fold enrichment (6-mer frequency, TF over GST control)","1.97 fold enrichment (6-mer frequency, TF over GST control)","2.58 fold enrichment (6-mer frequency, TF over GST control)","2.26 fold enrichment (6-mer frequency, TF over GST control)","2.53 fold enrichment (6-mer frequency, TF over GST control)"
CCTGCC,"1.33 fold enrichment (6-mer frequency, TF over GST control)","1.34 fold enrichment (6-mer frequency, TF over GST control)","1.28 fold enrichment (6-mer frequency, TF over GST control)","1.28 fold enrichment (6-mer frequency, TF over GST control)","1.14 fold enrichment (6-mer frequency, TF over GST control)","1.26 fold enrichment (6-mer frequency, TF over GST control)","1.27 fold enrichment (6-mer frequency, TF over GST control)","1.26 fold enrichment (6-mer frequency, TF over GST control)","1.3 fold enrichment (6-mer frequency, TF over GST control)","1.24 fold enrichment (6-mer frequency, TF over GST control)","1.23 fold enrichment (6-mer frequency, TF over GST control)","1.31 fold enrichment (6-mer frequency, TF over GST control)","1.33 fold enrichment (6-mer frequency, TF over GST control)","1.35 fold enrichment (6-mer frequency, TF over GST control)","1.28 fold enrichment (6-mer frequency, TF over GST control)","1.36 fold enrichment (6-mer frequency, TF over GST control)"
